B1: ENSMUSG00000061578.853|Ksr2 (ssRNA)
RNA: GGGAGUUCUACAGUCCGACGAUCGCUUCGAUAUCCGCAUGCUAAAGCAAAGAGCAAUACAGGAAAAGGUCAGGGGUGAGAUGUGUCAUUGCCACUUCCUCCAGCUAGGACCUUUGAGCAUCACAUUGUGAAGCCAUCCAGGGACUUGGGGGUUAGGUCAGAGGUAUCAAUACAUCUCCGGAAACAUCGUCACAGAUACCUAGAGGUACUUCAUUGAUCCCUUGAAAAGCAUGUCUUAAUUCUGUUAAGAUGUCAAUCAAGAUUACACAUCUCACUGCUUCACAGGCCAUCAGGGCCCCAUUCUCUCUUGCGGUCGCACUAGUGUGGAAUUCUCGGGUGUCAAGG
B2: ENSMUSG00000022095.181|Fam160b2 (ssRNA)
RNA: GGGAGUUCUACAGUCCGACGAUCGCUUCGAUAUCCGCAUGCUAAGAGCACUCGGGCGGCGCCAGGCAUUACCUCACAACAGGCCUGCAGUUGUUGGCUUCCCUCCUGGGCAAGGAGGAGCAGGCCAGAGCCCCUUUUGCUUCCUUUUCCUGCCCAUGCCACCUCUCGAAGCCGGGCACAGGUUGCCAGGAGGUGACAUGAAAGAGGAGGAAACUCCAUGACCUCUACAUCCCCCGCAGUCCUCCCAGCGGGGGAGGACUUCUCUGCUGCUCCGAAGAACAUCAUGCACUCCUGUGUGUGUGUGCUCUUGCGGUCGCACUAGUGUGGAAUUCUCGGGUGUCAAGG
B3: ENSMUSG00000022095.187|Fam160b2|213:226;228:260 (ssRNA)
RNA: GGGAGUUCUACAGUCCGACGAUCGCUUCGAUAUCCGCAUGCUAAGGCCUGCAGUUGUUGGCUUCCCUCCUGGGCAAGGAGGAGCAGGCCAGAGCCCCUUUUGCUUCCUUUUCCUGCCCAUGCCACCUCUCGAAGCCGGGCACAGGUUGCCAGGAGGUGACAUGAAAGAGGAGGAAACUCCAUGACCUCUACAUCCCCCGCAGUCCUCCCAGCGGGGGAGGACUUCUCUGCUGCUCCGAAGAACAUCAUGCACUCCACACACACACACACACACACACACACACACACACACACACACACACACCUCUUGCGGUCGCACUAGUGUGGAAUUCUCGGGUGUCAAGG
B4: ENSMUSG00000022095.196|Fam160b2 (ssRNA)
RNA: GGGAGUUCUACAGUCCGACGAUCGCUUCGAUAUCCGCAUGCUAUUUUGCUUCCUUUUCCUGCCCAUGCCACCUCUCGAAGCCGGGCACAGGUUGCCAGGAGGUGACAUGAAAGAGGAGGAAACUCCAUGACCUCUACAUCCCCCGCAGUCCUCCCAGCGGGGGAGGACUUCUCUGCUGCUCCGAAGAACAUCAUGCACUCCUGUGUGUGUGUGUGAGUGUGUGUGUGUGUGUGUGUGUGUGUGUGUGUGUAUGUGUGUGUAUAUGUGUGUGUGUGUGUGUAUGUGUGUGUGUGUGUGUGAGUGCUCUUGCGGUCGCACUAGUGUGGAAUUCUCGGGUGUCAAGG
B5: ENSMUSG00000022095.197|Fam160b2 (ssRNA)
RNA: GGGAGUUCUACAGUCCGACGAUCGCUUCGAUAUCCGCAUGCUAUUCCUUUUCCUGCCCAUGCCACCUCUCGAAGCCGGGCACAGGUUGCCAGGAGGUGACAUGAAAGAGGAGGAAACUCCAUGACCUCUACAUCCCCCGCAGUCCUCCCAGCGGGGGAGGACUUCUCUGCUGCUCCGAAGAACAUCAUGCACUCCUGUGUGUGUGUGUGAGUGUGUGUGUGUGUGUGUGUGUGUGUGUGUGUGUAUGUGUGUGUAUAUGUGUGUGUGUGUGUGUAUGUGUGUGUGUGUGUGUGAGUGAGUGUGCUCUUGCGGUCGCACUAGUGUGGAAUUCUCGGGUGUCAAGG
B6: ENSMUSG00000022095.185|Fam160b2|225:238;240:260 (ssRNA)
RNA: GGGAGUUCUACAGUCCGACGAUCGCUUCGAUAUCCGCAUGCUAUUACCUCACAACAGGCCUGCAGUUGUUGGCUUCCCUCCUGGGCAAGGAGGAGCAGGCCAGAGCCCCUUUUGCUUCCUUUUCCUGCCCAUGCCACCUCUCGAAGCCGGGCACAGGUUGCCAGGAGGUGACAUGAAAGAGGAGGAAACUCCAUGACCUCUACAUCCCCCGCAGUCCUCCCAGCGGGGGAGGACUUCUCUGCUGCUCCGAAGAACAUCAUGCACUCCACACACACACACACACACACACACACACACACACACCUCUUGCGGUCGCACUAGUGUGGAAUUCUCGGGUGUCAAGG
B7: ENSMUSG00000022095.195|Fam160b2 (ssRNA)
RNA: GGGAGUUCUACAGUCCGACGAUCGCUUCGAUAUCCGCAUGCUAAGCCCCUUUUGCUUCCUUUUCCUGCCCAUGCCACCUCUCGAAGCCGGGCACAGGUUGCCAGGAGGUGACAUGAAAGAGGAGGAAACUCCAUGACCUCUACAUCCCCCGCAGUCCUCCCAGCGGGGGAGGACUUCUCUGCUGCUCCGAAGAACAUCAUGCACUCCUGUGUGUGUGUGUGAGUGUGUGUGUGUGUGUGUGUGUGUGUGUGUGUGUAUGUGUGUGUAUAUGUGUGUGUGUGUGUGUAUGUGUGUGUGUGUGUGCUCUUGCGGUCGCACUAGUGUGGAAUUCUCGGGUGUCAAGG
B8: ENSMUSG00000022095.198|Fam160b2 (ssRNA)
RNA: GGGAGUUCUACAGUCCGACGAUCGCUUCGAUAUCCGCAUGCUAUUCCUGCCCAUGCCACCUCUCGAAGCCGGGCACAGGUUGCCAGGAGGUGACAUGAAAGAGGAGGAAACUCCAUGACCUCUACAUCCCCCGCAGUCCUCCCAGCGGGGGAGGACUUCUCUGCUGCUCCGAAGAACAUCAUGCACUCCUGUGUGUGUGUGUGAGUGUGUGUGUGUGUGUGUGUGUGUGUGUGUGUGUAUGUGUGUGUAUAUGUGUGUGUGUGUGUGUAUGUGUGUGUGUGUGUGUGAGUGAGUGUGUGUGUGCUCUUGCGGUCGCACUAGUGUGGAAUUCUCGGGUGUCAAGG
B9: ENSMUSG00000058297.304|Spock2|17:22 (ssRNA)
RNA: GGGAGUUCUACAGUCCGACGAUCGCUUCGAUAUCCGCAUGCUAAGUGAGGGCAGCCCCCACACACGUGGAAGAGGCUGGGCAGCUAGCUACUGGGGACCUUGUGCUGAGGCUUCCAGGACAAAGCCCCAGUCUGGCUCUCCCCCAGCCUCUCAGGGGCACUGGCUGGUCACAUCCACUGAGUAUUGAUCGGUUGGACUUUAGGGAAGAGCCUCCUCCUUCCCAUUCCUUUCUGCCACCCUGGAAUGGCCACCUUAAUCGUCAUCUCCUCGGGGGGAAUACGGAAAUGUCACCAAGCUCCAUAACUCUUGCGGUCGCACUAGUGUGGAAUUCUCGGGUGUCAAGG
B10: ENSMUSG00000090935.612|Synj2bp (ssRNA)
RNA: GGGAGUUCUACAGUCCGACGAUCGCUUCGAUAUCCGCAUGCUAUUUUCUGUGUGGGUGAUUUCAUUUAAUUAAUUGGACAGUCUAGCCACAGGCAACAAAUAGAAAUAGUAUUUGUAAUUAUAGUCUAUGCCAGGGACUGUCUUAAACUGAUUAGUAACACUAUGACUUACCCUGAGAUCUAAGUAUUGCUAUAAAGAGACUGAAGAGGAGAGAAUAAAGUAUUUUCCUAGGACUACAUAGUUGGUAAAAGAGAAUCAUGAUUUAAACUCUGGACUAUGGAUGGCAGUAUCAGUAAUAUUCCCCUCUUGCGGUCGCACUAGUGUGGAAUUCUCGGGUGUCAAGG
B11: ENSMUSG00000061578.450|Ksr2 (ssRNA)
RNA: GGGAGUUCUACAGUCCGACGAUCGCUUCGAUAUCCGCAUGCUACUUCUAACCUUGUACUGGGACAUCAUCUAUGUCCCCAUCCCCAGAGCUGAAUUAGAGACACCAAGUAGCCUCUUGGGUUGUUUUGUGGGGUGUUCCCCUUGCUGGUCAAAGGAGUGGAAAGCCACCUUGCUGUAAAUGCUCUUGUUUUCUGUAGCAAUCUUGAACUCUUUUUUUUUUUUGUUCGUUUGUUUGUUUGUUUGUUUGUUUGUUUUUUCAAGACAGGGUUUUUCUGUAUAGCCCUGGCUGUCCUGGAACUCAUUCUCUUGCGGUCGCACUAGUGUGGAAUUCUCGGGUGUCAAGG
B12: ENSMUSG00000043670.112|Diras1 (ssRNA)
RNA: GGGAGUUCUACAGUCCGACGAUCGCUUCGAUAUCCGCAUGCUACCGUGACCUCUGACCUGUGGCCUUCCCUGGGUCCAGAACACCCCUGUCCUCUCCUGUCUGCACACCAGGGUGGAUGGGCCCGAGGGCUGGGCCUCAGGCACCAGGCAAUAAACACAGGGCCUGCAGCAAUGCCCUGGCCACCCCGAGUACCACCUCUGGAAUAGCAGACGCCCACAGCACAAGCCCAGGACUGUCCCUUCAGGGGAGGCACACUGGAACCCUGAACUUGGAGUGUGGAGUGGCUGCCUGGACACUGCCCACUCUUGCGGUCGCACUAGUGUGGAAUUCUCGGGUGUCAAGG
B13: ENSMUSG00000090935.544|Synj2bp (ssRNA)
RNA: GGGAGUUCUACAGUCCGACGAUCGCUUCGAUAUCCGCAUGCUAUUGUUGAUCUAAAUAAAAAAUAUCAUUGGUAGAAGUUUUACUUUGGUUGAUAAGGAUUCUGAUAACAUUUGGGUCUCCUUAGGAAAGAAACACUUAACUAAAACAUUUAAGUUUUAGGCAAAUACUGUAAUAUUUCACUCUUAGUUAUAUGAAAACUAAAUGAGAUGUUGAGAAUCUAUAUAGAUUAUUCAAAUUUUAUGUUUCUUAUAGACUGACUCAAAUAUUCCUACCACCUUAAAAUUAUAUAUGAUGCACCUACCCUCUUGCGGUCGCACUAGUGUGGAAUUCUCGGGUGUCAAGG

In all, about 9,900 sequences were measured (“r (bound/input frequency ratio)”: median about 0.7, highest 2% from about 6.5 on). This is one part of a sample in which the highest values are shown more often than they occur.

Chain of TDP-43 (Q13148 whole entry): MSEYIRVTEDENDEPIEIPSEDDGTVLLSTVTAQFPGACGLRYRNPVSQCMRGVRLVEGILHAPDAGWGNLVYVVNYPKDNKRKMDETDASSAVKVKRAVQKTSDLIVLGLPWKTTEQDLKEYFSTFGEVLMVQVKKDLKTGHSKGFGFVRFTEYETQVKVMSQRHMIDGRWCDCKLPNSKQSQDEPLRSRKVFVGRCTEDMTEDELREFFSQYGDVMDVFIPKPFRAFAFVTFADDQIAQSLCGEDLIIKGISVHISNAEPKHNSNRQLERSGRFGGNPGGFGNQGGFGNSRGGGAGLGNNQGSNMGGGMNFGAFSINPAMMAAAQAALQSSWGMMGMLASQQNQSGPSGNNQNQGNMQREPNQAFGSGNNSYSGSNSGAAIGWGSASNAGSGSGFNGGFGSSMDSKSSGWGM

The experiment concerns the target TDP-43 (Homo sapiens, UniProt Q13148 1-414). The experiment can be described thus: RNA Bind-n-Seq with designed 260-mer pool; 25 mM Tris-HCl, 150 mM KCl, 3 mM MgCl2, BSA (printed 500 mg/mL), 20 units/mL SUPERase IN; pH not stated; 500 nM RNA pool, 1 h, 4 C; TDP-43 5, 50, 500 nM; high values mean tight binding. As to conditions: protein: recombinant; tags: SBP (GST cleaved off with PreScission; pGEX-GST-SBP). An outline of the steps: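 The incubation lasted 1 h at 4 °C and used 500 nM of an in vitro-transcribed 260-nt 3′ UTR oligo pool with recombinant SBP-tagged TDP-43 at 5, 50 or 500 nM immobilized on streptavidin beads. It took place in 25 mM Tris-HCl, 150 mM KCl, 3 mM MgCl2, BSA and SUPERase IN. Bound RNA was washed, eluted with biotin, converted to cDNA, PCR-amplified and sequenced to give R, each oligo's normalized abundance in the bound sample divided by that in input. Two independent protein batches provided the duplicates.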
Turning to B1, the binding signal is 0.223 R (bound/input frequency ratio).

On to B2, for which the binding signal is 0.283 R (bound/input frequency ratio). In the case of B3 it was 1.89 R (bound/input frequency ratio). In the case of B4 it was 6.8 R (bound/input frequency ratio); in that of B5, 6.5 R (bound/input frequency ratio). For the molecule B6, the binding signal is 2.7 R (bound/input frequency ratio).

As for B7, the binding signal is 9.34 R (bound/input frequency ratio). In the case of B8 it was 10 R (bound/input frequency ratio); in that of B9, 0.535 R (bound/input frequency ratio); in that of B10, 0.0897 R (bound/input frequency ratio). For B11, the binding signal is 2.73 R (bound/input frequency ratio). In the case of B12 it was 0.898 R (bound/input frequency ratio); in that of B13, 0.0172 R (bound/input frequency ratio).

For the origin of these results see article PMC12864922, “TDP-43 directly inhibits mRNA accumulation in neurites through modulation of mRNA stability”.
